Laboratory results reported in PubChem BioAssay AID1159580 (chemical genetic matrix, 2015).
“And” between values parts separate entries of the source, which are not always exact repeats. Equal entries are not always repeated. Hit rate of the full screen: of about 5,500 compounds, about 2,000 (36%) were called active. Not shown: some 18% with an inconclusive outcome. No stated cut-off is given here; in the data, active means normalized growth mostly below about 0.91 (no sharp cut-off); inconclusive means no clear call, values can overlap the other calls; inactive means mostly above about 0.92. This is one part of the list.

Experiment: chemical genetic growth profiling, strain panel (AID 1159580);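 further: tested at 20 µM; growth read once vehicle control cultures reached saturation at 30 °C; 1 = growth at the plate median or of vehicle wells; lower values mean less growth of the strain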
Settings: S. cerevisiae deletion strains, growth OD

Measured: normalized growth

OC1C(O)C(O)C(O)C(O)C1O (stereo not given)
inactive: locus YAL013W, strain DEP1, hits give low values 0.998 | locus YAL021C, strain ccr4, hits give low values 0.996 | locus YAL026C, strain drs2, hits give low values 1 | locus YAL030W, strain snc1, hits give low values 0.997 | locus YBL061C, strain skt5, hits give low values 0.998 | locus YBR009C, strain hhf1, hits give low values 1.01 | locus YBR021W, strain FUR4, hits give low values 1.08 | locus YBR023C, strain chs3, hits give low values 0.997 | locus YBR171W, strain sec66, hits give low values 1 | locus YBR229C, strain ROT2, hits give low values 0.957 | locus YBR231C, strain swc5, hits give low values 0.999 | locus YBR279W, strain paf1, hits give low values 1 | locus YCL011C, strain gbp2, hits give low values 1.01 | locus YCL016C, strain dcc1, hits give low values 1.01 | locus YCL029C, strain bik1, hits give low values 0.981 | locus YCL061C, strain MRC1, hits give low values 0.996 | locus YCL069W, strain vba3, hits give low values 0.999 | locus YCR088W, strain abp1, hits give low values 1 | locus YDL005C, strain med2, hits give low values 1 | locus YDL035C, strain GPR1, hits give low values 1 | locus YDL040C, strain nat1, hits give low values 1 | locus YDL074C, strain BRE1, hits give low values 0.962 | locus YDL101C, strain DUN1, hits give low values 0.989 | locus YDL134C, strain PPH21, hits give low values 0.99 | locus YDL185W, strain tfp1, hits give low values 0.966 | locus YDL192W, strain arf1, hits give low values 0.977 | locus YDR001C, strain nth1, hits give low values 0.998 | locus YDR069C, strain doa4, hits give low values 0.999 | locus YDR101C, strain arx1, hits give low values 0.976 | locus YDR137W, strain rgp1, hits give low values 1 | locus YDR150W, strain NUM1, hits give low values 0.99 | locus YDR159W, strain sac3, hits give low values 0.993 | locus YDR162C, strain NBP2, hits give low values 0.994 | locus YDR195W, strain ref2 0.984 | locus YDR297W, strain sur2, hits give low values 1 | locus YDR318W, strain mcm21, hits give low values 0.992 | locus YDR334W, strain swr1, hits give low values 0.994 | locus YDR335W, strain msn5, hits give low values 1 | locus YDR388W, hits give low values 0.989 | locus YDR392W, strain spt3, hits give low values 0.999 | locus YDR502C, strain sam2, hits give low values 0.986 | locus YEL003W, strain gim4, hits give low values 1.01 | locus YEL037C, strain rad23, hits give low values 1 | locus YEL061C, strain CIN8 (second series), hits give low values 1 | locus YEL061C, strain CIN8, hits give low values 0.983 | locus YER015W, strain faa2, hits give low values 0.993 | locus YER016W, strain bim1, hits give low values 0.991 | locus YER110C, hits give low values 0.982 | locus YER111C, strain swi4, hits give low values 1 | locus YER155C, strain BEM2 (second series), hits give low values 1.01 | locus YER155C, strain BEM2, hits give low values 0.999 | locus YER167W, strain BCK2, hits give low values 0.995 | locus YFR010W, strain ubp6, hits give low values 1 | locus YGL078C, strain dbp3, hits give low values 0.973 | locus YGL086W, strain mad1, hits give low values 0.979 | locus YGL167C, strain pmr1, hits give low values 1 | locus YGL173C, strain kem1, hits give low values 1.01 | locus YGL227W, strain vid30, hits give low values 1.01 | locus YGL240W, strain doc1, hits give low values 0.989 | locus YGL248W, strain PDE1, hits give low values 0.969 | locus YGL253W, strain hxk2, hits give low values 1 | locus YGR135W, strain pre9, hits give low values 1.02 | locus YGR252W, strain gcn5, hits give low values 0.924 | locus YHR013C, strain ard1, hits give low values 1 | locus YHR027C, strain rpn1, hits give low values 1 | locus YHR030C, strain SLT2, hits give low values 0.975 and 1 | locus YHR079C, strain IRE1 (second series), hits give low values 0.99 | locus YHR079C, strain IRE1, hits give low values 0.973 | locus YHR094C, strain hxt1, hits give low values 0.996 | locus YHR129C, strain ARP1, hits give low values 0.993 | locus YHR142W, strain chs7, hits give low values 1.01 | locus YHR200W, strain rpn10, hits give low values 0.971 | locus YIL066C, strain RNR3, hits give low values 0.979 | locus YIL073C, strain SPO22, hits give low values 0.994 | locus YIL125W, strain kgd1, hits give low values 0.98 | locus YIR030C, strain dcg1, hits give low values 0.995 | locus YJL092W, strain hpr5, hits give low values 1 | locus YJL095W, strain BCK1 (second series), hits give low values 1 | locus YJL095W, strain BCK1, hits give low values 0.991 | locus YJL115W, strain asf1, hits give low values 1 | locus YJL129C, strain trk1, hits give low values 1.02 | locus YJL134W, strain LCB3, hits give low values 0.995 | locus YJL154C, strain vps35, hits give low values 1 | locus YJL164C, strain tpk1, hits give low values 0.999 | locus YJL166W, strain qcr8, hits give low values 1.01 | locus YJL168C, strain set2, hits give low values 0.998 | locus YJL187C, strain SWE1 (second series), hits give low values 0.97 | locus YJL187C, strain SWE1, hits give low values 1.01 | locus YJR043C, strain POL32, hits give low values 0.995 | locus YJR066W, strain TOR1, hits give low values 0.956
